# Experimental data reported in PubChem BioAssay (NCATS).
# Records with an inconclusive call do not appear. The source made the active and inactive calls. The call rests on the fitted dose curve; in most records, active means well fitted inhibition curve with a large enough effect; inconclusive means small, poorly fitted or top-dose-only effect; inactive means flat fitted curve, though single readings scatter.
# Target: Calcium and integrin-binding protein 1 (Homo sapiens) (UniProt Q99828)
# Experiment: Primary qHTS for Identification of Calcium Integrin Binding Protein 1 (CIB1) Competitor (AID 1508620); further: top concentration of the series differs between compounds
# Conditions: CIB1-GST / FITC-alphaIIb peptide fluorescence polarization; series mostly up to 114 µM; activity change, negative = inhibition: at the top concentration
# Outline: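 Fluorescence polarization competition: GST-tagged CIB1 (1 uM final) preincubated with compound 15 min at room temperature, then FITC-labelled alphaIIb peptide (100 nM final) added. After 15 min at room temperature, polarization read at Ex 480/Em 540.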
# On the % scale 0 is the no-effect control and ±100 the full control effect.
# Calcium and integrin-binding protein 1 (Homo sapiens), sequence (Q99828 whole entry, looked up): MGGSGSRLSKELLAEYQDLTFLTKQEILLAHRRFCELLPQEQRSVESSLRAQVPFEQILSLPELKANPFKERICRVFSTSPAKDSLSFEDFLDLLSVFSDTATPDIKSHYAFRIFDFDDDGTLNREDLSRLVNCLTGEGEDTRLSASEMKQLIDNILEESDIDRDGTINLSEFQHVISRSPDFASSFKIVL
SMILES,"activity change, negative = inhibition",Potency
CC(C)(C)OC(=O)N1CCN(c2cnc(NCc3ccc(-c4ccc(C#N)cc4)o3)cn2)CC1,1.52% (inactive),
O=c1c2ccccc2nc2sc(NCc3ccc(Oc4ccccc4)cc3)nn12,8.44% (inactive),
COc1ccc(OC)c(NC(=O)C(OC(=O)CNC(=O)c2ccccc2)c2ccccc2)c1 (centres undefined),2.26% (inactive),
O=C(Cc1ccc(Cl)c(Cl)c1)Nc1ccc([S+](=O)([O-])Nc2ccccn2)cc1,-11.4% (inactive),
COc1ccc(C2Nc3ccccc3C(=O)N2Cc2ccccc2)cc1COc1cccc(Cl)c1 (centres undefined),-1% (inactive),
CN(C)c1ccc(/C=C/C(=O)Nc2cccc([S+](=O)([O-])Nc3ccccc3F)c2)cc1,9.96% (inactive),
FC(F)(F)c1ccccc1-c1nc(NCc2ccc(-c3ccc(Cl)c(Cl)c3)cc2)c2ccccc2n1,2.96% (inactive),
NC(=O)c1cccc(-c2noc(-c3ccccc3F)n2)c1,-0.173% (inactive),
CC(C)(C)Cc1nnc(NC(=O)CSc2ccccc2)s1,1.62% (inactive),
CC(=O)C1CCN(c2ncc(-c3cccc(N(C)C)c3)s2)CC1,-3.96% (inactive),
COc1cc(O)c(C(CC(=O)N2CCCC(C(=O)c3ccccc3)C2)c2ccc3c(c2)OCO3)c(OC)c1 (centres undefined),8.78% [at 228 µM] (inactive),
c1ccc(CNCc2nnc(-c3cc4ccccc4[nH]3)o2)cc1,-4.47% (inactive),
COc1cccc(C2C(C#N)=C(NC(=O)NCc3ccccc3)Oc3ccc4ccccc4c32)c1 (centres undefined),12.9% (inactive),
O=S(=O)(Nc1ccccc1F)c1ccc(O)c2ncccc12,-6.54% (inactive),
COc1cc(OC)cc(-c2csc(N3CCC(C(N)=O)CC3)n2)c1,1.05% (inactive),
COc1ccc([C@H]2[C@H](c3ccccc3)C(=O)N2Cc2ccccc2)cc1COc1ccc(NC(C)=O)cc1,3.2% (inactive),
COc1cccc(Cn2ncc3c4sc(C)cc4n(C)c3c2=O)c1,-1.53% (inactive),
N#Cc1cccnc1SC1=NS(=O)(=O)c2ccccc21,-13.4% (inactive),
N#Cc1cccc(S(=O)(=O)N2CCN(S(=O)(=O)c3ccc4c(c3)OCCO4)CC2)c1,-4.35% (inactive),
O=C(OCC#CCSc1nnc(-c2cccc3ccccc23)o1)c1ccc(Br)cc1,-1.14% (inactive),

SMILES,"activity change, negative = inhibition",Potency
Cc1cc(N[S+](=O)([O-])c2cc3c(cc2Cl)CCC(=O)N3)ccc1Cl,-11.9% (inactive),
COc1ccc(C2Nc3ccccc3C(=O)N2CCCN(C)C)cc1COc1c(C)cc(NC(C)=O)cc1C (centres undefined),-0.308% (inactive),
COc1ccc(C2Nc3ccccc3C(=O)N2Cc2ccccc2)cc1COc1ccc(Cl)cc1 (centres undefined),0.365% (inactive),
COc1ccc(C(=O)N(Cc2ccccc2)Cc2ccc(OC)c(COc3ccc(NC(C)=O)cc3)c2)c(O)c1,-2.55% (inactive),
Cc1cccc(-c2ccc3ncnc(N(C)Cc4ccco4)c3c2)c1,2.67% (inactive),
COc1cc(F)c(S(=O)(=O)N2CCN(S(=O)(=O)c3ccc(N)cc3)CC2)c(F)c1,-0.56% (inactive),
Cn1c2ccsc2c2ncn(Cc3ccc(F)cc3)c(=O)c21,-1.3% (inactive),
Cc1ccc(S(=O)(=O)Nc2ccc(NS(=O)(=O)c3ccc(C)cc3)c3ncccc23)cc1,-1.3% (inactive),
Cc1ccc(C)c(OCCn2c(CCNC(=O)C3CCCCC3)nc3ccccc32)c1,,inactive
Cc1ccccc1Nc1nc(C#N)nc(NC2CCCC2)n1,-0.329% (inactive),
O=C1CCc2cc(S(=O)(=O)Nc3cccc(C(F)(F)F)c3)ccc2N1,1.01% (inactive),
Cc1ccc(S(=O)(=O)N(C)c2cccc3cccnc23)cc1,2.24% (inactive),
CN(CC(=O)Nc1ccc(N2CCOCC2)cc1)Cc1ccccc1O,-16% (inactive),
Cc1cc(C)n2ncc(C(=O)Nc3ccccc3Sc3ccccc3)c2n1,-2.02% (inactive),
O=C(NCCCCc1ccccc1)C1CCN(c2nc(-c3ccc(Br)cc3)cs2)CC1,3.8% (inactive),
NC(=O)C1CCN(c2nccc(-c3ccc4c(c3)OCCCO4)n2)CC1,-9.25% (inactive),
CCOC(=O)C1CCN(C(=O)C(C)(C)NC(=O)Nc2ccc3ccccc3c2)CC1,-18.8% (inactive),
COc1ccc(-c2csc3ncnc(Sc4nnnn4C)c23)cc1,-1.35% (inactive),
N#Cc1c(-c2ccccc2C(F)(F)F)nc2ccccc2c1NCc1ccc(-c2cccnc2)cc1,18.7% (inactive),
